# Measurements published in article PMC7862700, “An all-to-all approach to the identification of sequence-specific readers for epigenetic DNA modifications on cytosine”.
# Key:
# Experiment in all cases: DAPPL (digital affinity profiling via proximity ligation, sequencing); 10 mM Tris-HCl pH 7.5, 50 mM NaCl, 1 mM DTT, 4% glycerol, room temperature, 30 min; GST-TFs on glutathione beads, 16-mer random dsDNA library, 0.1% formaldehyde crosslink after washing; high values mean tight binding
# FLI1 = target: T1, FLI1 (Homo sapiens, UniProt Q01543 1-452); conditions: protein: recombinant; tags: N-terminal GST; dsDNA, one strand shown
# T1 sequence: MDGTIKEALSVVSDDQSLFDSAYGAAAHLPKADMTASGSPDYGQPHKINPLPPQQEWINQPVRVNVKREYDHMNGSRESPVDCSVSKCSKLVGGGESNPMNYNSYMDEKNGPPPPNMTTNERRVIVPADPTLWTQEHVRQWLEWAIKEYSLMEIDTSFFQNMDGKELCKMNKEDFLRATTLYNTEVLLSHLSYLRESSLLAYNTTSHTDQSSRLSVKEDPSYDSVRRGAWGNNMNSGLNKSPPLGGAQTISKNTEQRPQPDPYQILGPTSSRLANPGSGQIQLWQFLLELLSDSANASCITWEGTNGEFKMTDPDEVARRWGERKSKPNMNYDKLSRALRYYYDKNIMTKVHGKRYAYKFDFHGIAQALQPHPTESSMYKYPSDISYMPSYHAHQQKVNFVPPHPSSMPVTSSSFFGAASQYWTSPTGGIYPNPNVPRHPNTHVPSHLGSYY
# How it was run: (§1)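 A tag-only sample was pooled with DNA-barcoded human transcription factors that had been expressed in yeast as GST fusions and captured on glutathione beads. The pools were incubated for 30 min at room temperature with 200 nmole of a random double-stranded 16-mer DNA library in Tris/NaCl/DTT/glycerol buffer, then washed, crosslinked with 0.1% formaldehyde, proximity-ligated (BsaI/T4 ligase, 1 h, 37 °C), PCR-amplified and sequenced on an Illumina NextSeq500. Binding signal is each hexamer's read frequency for a factor divided by its frequency for the tag-only sample.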
# ELK1 = target: T2, ELK1 (Homo sapiens, UniProt P19419 1-428); conditions: protein: recombinant; tags: N-terminal GST; dsDNA, one strand shown
# T2 sequence: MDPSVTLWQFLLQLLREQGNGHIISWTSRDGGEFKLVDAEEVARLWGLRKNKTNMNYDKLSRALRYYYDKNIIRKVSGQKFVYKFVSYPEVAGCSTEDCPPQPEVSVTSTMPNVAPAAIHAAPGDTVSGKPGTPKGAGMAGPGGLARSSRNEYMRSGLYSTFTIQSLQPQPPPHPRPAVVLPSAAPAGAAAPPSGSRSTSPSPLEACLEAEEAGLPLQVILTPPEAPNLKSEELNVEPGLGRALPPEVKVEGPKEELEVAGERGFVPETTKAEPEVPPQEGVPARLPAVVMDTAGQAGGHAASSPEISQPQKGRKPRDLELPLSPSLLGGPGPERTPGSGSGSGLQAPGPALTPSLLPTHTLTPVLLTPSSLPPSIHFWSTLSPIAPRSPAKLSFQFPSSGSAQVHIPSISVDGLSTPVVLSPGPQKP
# How it was run: as §1
# GABPA = target: T3, GABPA (Homo sapiens, UniProt Q06546 1-454); conditions: protein: recombinant; tags: N-terminal GST; dsDNA, one strand shown
# T3 sequence: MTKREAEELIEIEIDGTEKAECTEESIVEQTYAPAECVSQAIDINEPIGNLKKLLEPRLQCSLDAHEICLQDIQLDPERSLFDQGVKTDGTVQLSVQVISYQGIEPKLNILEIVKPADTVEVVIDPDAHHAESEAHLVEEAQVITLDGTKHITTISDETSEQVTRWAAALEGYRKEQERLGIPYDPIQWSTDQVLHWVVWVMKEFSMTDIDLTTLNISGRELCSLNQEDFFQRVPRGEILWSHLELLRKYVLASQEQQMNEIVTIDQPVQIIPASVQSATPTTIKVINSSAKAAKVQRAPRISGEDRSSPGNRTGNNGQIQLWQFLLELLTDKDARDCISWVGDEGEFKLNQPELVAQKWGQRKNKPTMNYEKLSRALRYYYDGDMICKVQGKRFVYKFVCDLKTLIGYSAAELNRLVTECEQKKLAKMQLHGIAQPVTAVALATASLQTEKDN
# How it was run: as §1
# ERG = target: T4, ERG (Homo sapiens, UniProt P11308 1-479); conditions: protein: recombinant; tags: N-terminal GST; dsDNA, one strand shown
# T4 sequence: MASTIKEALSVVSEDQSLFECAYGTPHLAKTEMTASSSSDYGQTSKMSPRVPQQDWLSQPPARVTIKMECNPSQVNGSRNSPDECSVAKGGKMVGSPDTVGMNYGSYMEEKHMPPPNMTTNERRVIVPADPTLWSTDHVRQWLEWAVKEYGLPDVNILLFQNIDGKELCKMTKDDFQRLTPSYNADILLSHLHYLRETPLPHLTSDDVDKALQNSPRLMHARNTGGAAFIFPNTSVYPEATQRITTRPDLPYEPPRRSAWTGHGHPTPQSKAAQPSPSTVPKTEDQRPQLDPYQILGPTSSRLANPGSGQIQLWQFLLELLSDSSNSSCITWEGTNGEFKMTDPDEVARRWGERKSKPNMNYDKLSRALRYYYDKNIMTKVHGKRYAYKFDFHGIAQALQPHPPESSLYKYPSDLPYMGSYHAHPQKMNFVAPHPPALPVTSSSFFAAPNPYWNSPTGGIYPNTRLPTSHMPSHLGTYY
# How it was run: as §1
# ELF1 = ELF1 (Homo sapiens, UniProt P32519 1-619); conditions: protein: recombinant; tags: N-terminal GST; dsDNA, one strand shown
# Sequence of ELF1 (P32519 whole entry): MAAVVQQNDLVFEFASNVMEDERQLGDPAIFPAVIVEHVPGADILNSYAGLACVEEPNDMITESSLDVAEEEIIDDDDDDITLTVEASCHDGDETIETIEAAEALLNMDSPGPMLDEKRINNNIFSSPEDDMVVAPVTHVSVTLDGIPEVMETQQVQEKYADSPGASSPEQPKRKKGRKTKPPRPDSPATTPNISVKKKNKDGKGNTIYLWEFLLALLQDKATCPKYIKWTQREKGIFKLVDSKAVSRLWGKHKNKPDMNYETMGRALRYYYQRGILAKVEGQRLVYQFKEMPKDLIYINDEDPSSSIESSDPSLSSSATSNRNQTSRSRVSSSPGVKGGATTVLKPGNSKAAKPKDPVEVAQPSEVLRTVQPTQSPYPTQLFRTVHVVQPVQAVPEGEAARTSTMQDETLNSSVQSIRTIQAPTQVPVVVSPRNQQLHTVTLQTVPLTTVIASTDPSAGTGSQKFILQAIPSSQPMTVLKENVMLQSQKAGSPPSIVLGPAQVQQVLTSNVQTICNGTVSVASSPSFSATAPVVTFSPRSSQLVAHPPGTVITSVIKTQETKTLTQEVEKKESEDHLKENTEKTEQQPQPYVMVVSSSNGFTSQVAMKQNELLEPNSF
# How it was run: as §1
# EHF = target: T5, EHF (Homo sapiens, UniProt Q9NZC4 1-300); conditions: protein: recombinant; tags: N-terminal GST; dsDNA, one strand shown
# T5 sequence: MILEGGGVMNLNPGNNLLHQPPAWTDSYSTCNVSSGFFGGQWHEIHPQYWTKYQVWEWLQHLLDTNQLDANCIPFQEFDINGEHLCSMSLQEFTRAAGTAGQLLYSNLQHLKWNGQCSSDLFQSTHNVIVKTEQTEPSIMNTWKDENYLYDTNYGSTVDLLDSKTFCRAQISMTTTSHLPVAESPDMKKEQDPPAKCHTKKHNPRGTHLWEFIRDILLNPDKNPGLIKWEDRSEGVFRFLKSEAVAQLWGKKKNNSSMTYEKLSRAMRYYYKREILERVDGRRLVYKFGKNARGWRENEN
# How it was run: as §1
# SPI1 = SPI1 (Homo sapiens, UniProt P17947 1-270); conditions: protein: recombinant; tags: N-terminal GST; dsDNA, one strand shown
# How it was run: as §1
# SPIB = SPIB (Homo sapiens, UniProt Q01892 1-262); conditions: protein: recombinant; tags: N-terminal GST; dsDNA, one strand shown
# Sequence of SPIB (Q01892 whole entry): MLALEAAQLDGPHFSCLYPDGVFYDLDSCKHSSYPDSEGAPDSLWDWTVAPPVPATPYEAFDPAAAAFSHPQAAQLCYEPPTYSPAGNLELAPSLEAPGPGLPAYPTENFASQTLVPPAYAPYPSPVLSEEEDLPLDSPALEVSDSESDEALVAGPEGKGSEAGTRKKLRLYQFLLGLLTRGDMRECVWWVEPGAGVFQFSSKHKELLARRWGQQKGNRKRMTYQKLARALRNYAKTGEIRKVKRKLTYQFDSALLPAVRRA
# How it was run: as §1
# ELK3 = target: T6, ELK3 (Homo sapiens, UniProt P41970 1-407); conditions: protein: recombinant; tags: N-terminal GST; dsDNA, one strand shown
# T6 sequence: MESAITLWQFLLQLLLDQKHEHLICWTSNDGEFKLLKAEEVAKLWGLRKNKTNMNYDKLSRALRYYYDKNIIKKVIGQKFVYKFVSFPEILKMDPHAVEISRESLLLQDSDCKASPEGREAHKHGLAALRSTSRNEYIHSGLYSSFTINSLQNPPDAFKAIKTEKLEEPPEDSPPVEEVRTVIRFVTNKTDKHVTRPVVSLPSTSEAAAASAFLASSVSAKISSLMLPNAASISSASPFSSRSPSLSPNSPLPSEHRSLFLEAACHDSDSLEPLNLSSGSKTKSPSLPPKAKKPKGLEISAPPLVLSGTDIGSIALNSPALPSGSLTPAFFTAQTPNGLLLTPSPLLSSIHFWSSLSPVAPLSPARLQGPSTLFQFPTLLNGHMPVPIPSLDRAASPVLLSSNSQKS
# How it was run: as §1
# FEV = target: T7, FEV (Homo sapiens, UniProt Q99581 1-238); conditions: protein: recombinant; tags: N-terminal GST; dsDNA, one strand shown
# T7 sequence: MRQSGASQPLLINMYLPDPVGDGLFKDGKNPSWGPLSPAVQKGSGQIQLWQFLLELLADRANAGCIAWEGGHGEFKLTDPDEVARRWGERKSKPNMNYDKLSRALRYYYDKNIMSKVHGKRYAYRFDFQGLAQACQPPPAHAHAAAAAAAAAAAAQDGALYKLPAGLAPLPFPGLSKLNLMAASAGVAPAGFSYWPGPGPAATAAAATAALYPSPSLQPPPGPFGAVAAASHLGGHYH
# How it was run: as §1
# ETV5 = ETV5 (Homo sapiens, UniProt P41161 1-510); conditions: protein: recombinant; tags: N-terminal GST; dsDNA, one strand shown
# Sequence of ETV5 (P41161 whole entry): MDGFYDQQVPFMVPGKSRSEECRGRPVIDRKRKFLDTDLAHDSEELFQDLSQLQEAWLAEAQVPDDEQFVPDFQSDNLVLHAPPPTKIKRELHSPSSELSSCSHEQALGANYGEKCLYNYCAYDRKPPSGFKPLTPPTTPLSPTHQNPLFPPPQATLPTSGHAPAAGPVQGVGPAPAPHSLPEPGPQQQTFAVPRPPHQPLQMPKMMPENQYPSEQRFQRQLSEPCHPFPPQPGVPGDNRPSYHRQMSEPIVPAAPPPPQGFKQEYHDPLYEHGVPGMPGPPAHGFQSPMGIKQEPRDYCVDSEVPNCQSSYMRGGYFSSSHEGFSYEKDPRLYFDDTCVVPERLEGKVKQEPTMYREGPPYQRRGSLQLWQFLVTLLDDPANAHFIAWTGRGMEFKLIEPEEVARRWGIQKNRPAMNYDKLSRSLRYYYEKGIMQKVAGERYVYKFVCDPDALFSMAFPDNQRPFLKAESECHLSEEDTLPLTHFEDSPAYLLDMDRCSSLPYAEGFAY
# How it was run: as §1
# HSF1 = HSF1 (Homo sapiens, UniProt Q00613 1-529); conditions: protein: recombinant; tags: N-terminal GST; chain copies: 3; dsDNA, one strand shown
# Sequence of HSF1 (Q00613 whole entry): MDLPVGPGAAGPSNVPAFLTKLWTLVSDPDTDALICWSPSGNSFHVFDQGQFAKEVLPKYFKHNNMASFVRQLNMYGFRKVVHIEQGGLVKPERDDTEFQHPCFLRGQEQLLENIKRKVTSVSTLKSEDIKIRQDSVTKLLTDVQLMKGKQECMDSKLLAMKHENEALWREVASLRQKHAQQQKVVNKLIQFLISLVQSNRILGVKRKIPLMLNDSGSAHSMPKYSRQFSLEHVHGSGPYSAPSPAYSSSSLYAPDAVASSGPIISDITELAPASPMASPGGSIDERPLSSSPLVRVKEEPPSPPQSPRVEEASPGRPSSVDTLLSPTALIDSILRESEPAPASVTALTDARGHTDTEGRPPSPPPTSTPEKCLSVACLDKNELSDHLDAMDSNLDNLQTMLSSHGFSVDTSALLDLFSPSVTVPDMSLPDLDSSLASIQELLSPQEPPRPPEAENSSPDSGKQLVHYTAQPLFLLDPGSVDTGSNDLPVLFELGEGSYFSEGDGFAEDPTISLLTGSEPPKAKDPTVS
# How it was run: as §1
# SPIC = target: T8, SPIC (Homo sapiens, UniProt Q8N5J4 1-248); conditions: protein: recombinant; tags: N-terminal GST; dsDNA, one strand shown
# T8 sequence: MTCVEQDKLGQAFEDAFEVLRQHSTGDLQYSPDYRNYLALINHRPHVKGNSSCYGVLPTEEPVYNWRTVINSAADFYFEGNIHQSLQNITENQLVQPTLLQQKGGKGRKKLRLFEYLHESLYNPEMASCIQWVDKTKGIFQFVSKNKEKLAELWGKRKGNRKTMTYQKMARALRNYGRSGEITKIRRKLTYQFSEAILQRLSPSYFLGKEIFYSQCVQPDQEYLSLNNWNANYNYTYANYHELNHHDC
# How it was run: as §1
# ELF4 = ELF4 (Homo sapiens, UniProt Q99607 1-663); conditions: protein: recombinant; tags: N-terminal GST; dsDNA, one strand shown
# Sequence of ELF4 (Q99607 whole entry): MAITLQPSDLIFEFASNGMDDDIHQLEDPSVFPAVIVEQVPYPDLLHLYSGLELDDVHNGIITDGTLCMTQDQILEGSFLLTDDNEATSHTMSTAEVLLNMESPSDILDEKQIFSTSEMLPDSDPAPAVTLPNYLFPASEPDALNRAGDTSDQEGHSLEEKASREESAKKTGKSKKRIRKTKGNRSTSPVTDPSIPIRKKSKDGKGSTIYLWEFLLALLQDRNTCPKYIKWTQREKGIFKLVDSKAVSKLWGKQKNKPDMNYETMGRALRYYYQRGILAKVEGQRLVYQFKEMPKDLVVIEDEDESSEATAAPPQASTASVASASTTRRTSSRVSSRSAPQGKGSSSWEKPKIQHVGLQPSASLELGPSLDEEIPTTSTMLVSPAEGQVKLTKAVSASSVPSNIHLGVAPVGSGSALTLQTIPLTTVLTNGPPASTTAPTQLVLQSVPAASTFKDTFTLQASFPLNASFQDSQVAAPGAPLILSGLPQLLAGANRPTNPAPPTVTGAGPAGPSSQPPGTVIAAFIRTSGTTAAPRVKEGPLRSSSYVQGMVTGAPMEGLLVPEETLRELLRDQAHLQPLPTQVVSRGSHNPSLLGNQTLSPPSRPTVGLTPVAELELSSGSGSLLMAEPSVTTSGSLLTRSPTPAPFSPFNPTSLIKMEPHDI
# How it was run: as §1
# ELK4 = target: T9, ELK4 (Homo sapiens, UniProt P28324-2 1-405); conditions: protein: recombinant; tags: N-terminal GST; dsDNA, one strand shown
# T9 sequence: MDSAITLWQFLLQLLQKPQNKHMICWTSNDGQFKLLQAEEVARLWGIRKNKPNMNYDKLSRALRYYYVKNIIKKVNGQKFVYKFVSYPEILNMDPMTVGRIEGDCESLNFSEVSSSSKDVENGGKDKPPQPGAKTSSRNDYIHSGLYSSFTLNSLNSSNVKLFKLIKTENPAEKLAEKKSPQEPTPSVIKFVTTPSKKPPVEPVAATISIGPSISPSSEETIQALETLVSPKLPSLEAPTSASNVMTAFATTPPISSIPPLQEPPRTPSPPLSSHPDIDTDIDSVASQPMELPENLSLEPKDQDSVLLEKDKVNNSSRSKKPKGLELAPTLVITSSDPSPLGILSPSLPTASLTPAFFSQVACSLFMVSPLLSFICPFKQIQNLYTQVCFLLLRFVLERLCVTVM
# How it was run: as §1
# ETV2 = target: T10, ETV2 (Homo sapiens, UniProt O00321 1-342); conditions: protein: recombinant; tags: N-terminal GST; dsDNA, one strand shown
# T10 sequence: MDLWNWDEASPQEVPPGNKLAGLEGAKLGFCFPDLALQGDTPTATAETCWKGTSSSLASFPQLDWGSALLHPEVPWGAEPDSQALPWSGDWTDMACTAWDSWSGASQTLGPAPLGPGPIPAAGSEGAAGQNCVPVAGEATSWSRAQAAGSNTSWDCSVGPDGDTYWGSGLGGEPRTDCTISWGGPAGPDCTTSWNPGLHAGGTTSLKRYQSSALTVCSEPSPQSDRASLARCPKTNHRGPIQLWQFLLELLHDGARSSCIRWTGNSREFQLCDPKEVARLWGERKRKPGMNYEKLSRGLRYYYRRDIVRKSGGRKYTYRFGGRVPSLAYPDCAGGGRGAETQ
# How it was run: as §1
# ELF3 = target: T11, ELF3 (Homo sapiens, UniProt P78545 1-371); conditions: protein: recombinant; tags: N-terminal GST; dsDNA, one strand shown
# T11 sequence: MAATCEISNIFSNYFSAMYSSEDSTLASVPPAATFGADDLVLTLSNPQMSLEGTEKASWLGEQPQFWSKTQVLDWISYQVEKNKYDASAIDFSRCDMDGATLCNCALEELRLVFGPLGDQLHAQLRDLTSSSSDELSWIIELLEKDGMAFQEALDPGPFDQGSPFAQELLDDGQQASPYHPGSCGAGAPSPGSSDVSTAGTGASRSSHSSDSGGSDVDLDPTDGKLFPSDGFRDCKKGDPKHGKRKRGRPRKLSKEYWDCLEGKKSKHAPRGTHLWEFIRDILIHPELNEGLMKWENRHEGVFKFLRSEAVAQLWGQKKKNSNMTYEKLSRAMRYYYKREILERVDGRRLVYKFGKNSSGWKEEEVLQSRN
# How it was run: as §1
# CRX = CRX (Homo sapiens, UniProt O43186 1-299); conditions: protein: recombinant; tags: N-terminal GST; dsDNA, one strand shown
# Sequence of CRX (O43186 whole entry): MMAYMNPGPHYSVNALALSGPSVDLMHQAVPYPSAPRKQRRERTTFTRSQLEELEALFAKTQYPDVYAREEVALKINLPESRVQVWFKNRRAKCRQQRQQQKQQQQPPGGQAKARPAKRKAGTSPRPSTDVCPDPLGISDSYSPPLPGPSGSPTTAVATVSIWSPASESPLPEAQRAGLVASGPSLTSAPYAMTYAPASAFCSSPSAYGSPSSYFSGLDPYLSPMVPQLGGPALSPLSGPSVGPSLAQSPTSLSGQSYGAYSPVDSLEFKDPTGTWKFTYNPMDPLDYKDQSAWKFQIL
# How it was run: as §1
# ETV1 = ETV1 (Homo sapiens, UniProt P50549 1-477); conditions: protein: recombinant; tags: N-terminal GST; dsDNA, one strand shown
# Sequence of ETV1 (P50549 whole entry): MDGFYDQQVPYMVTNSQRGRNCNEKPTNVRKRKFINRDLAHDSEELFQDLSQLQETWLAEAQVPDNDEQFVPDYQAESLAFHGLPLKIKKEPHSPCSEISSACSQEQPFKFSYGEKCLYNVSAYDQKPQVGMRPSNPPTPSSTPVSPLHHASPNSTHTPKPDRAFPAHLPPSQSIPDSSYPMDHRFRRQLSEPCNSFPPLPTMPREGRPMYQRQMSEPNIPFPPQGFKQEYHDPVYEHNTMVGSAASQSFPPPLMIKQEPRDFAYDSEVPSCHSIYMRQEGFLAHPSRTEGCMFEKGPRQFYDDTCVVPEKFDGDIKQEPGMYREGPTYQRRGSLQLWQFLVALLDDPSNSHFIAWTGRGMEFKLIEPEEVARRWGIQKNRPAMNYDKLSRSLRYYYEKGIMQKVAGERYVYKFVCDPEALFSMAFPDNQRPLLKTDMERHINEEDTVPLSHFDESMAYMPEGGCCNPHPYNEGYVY
# How it was run: as §1
sequence,measurement,setting,value
CTACAA,binding signal,FLI1,"1.17 fold enrichment (6-mer frequency, TF over GST control)"
same,binding signal,ELK1,"1.13 fold enrichment (6-mer frequency, TF over GST control)"
same,binding signal,GABPA,"1.2 fold enrichment (6-mer frequency, TF over GST control)"
same,binding signal,ERG,"1.08 fold enrichment (6-mer frequency, TF over GST control)"
same,binding signal,ELF1,"1.13 fold enrichment (6-mer frequency, TF over GST control)"
same,binding signal,EHF,"1.14 fold enrichment (6-mer frequency, TF over GST control)"
same,binding signal,SPI1,"1.09 fold enrichment (6-mer frequency, TF over GST control)"
same,binding signal,SPIB,"1.15 fold enrichment (6-mer frequency, TF over GST control)"
same,binding signal,ELK3,"1.03 fold enrichment (6-mer frequency, TF over GST control)"
same,binding signal,FEV,"1.14 fold enrichment (6-mer frequency, TF over GST control)"
same,binding signal,ETV5,"1.21 fold enrichment (6-mer frequency, TF over GST control)"
same,binding signal,HSF1,"1.16 fold enrichment (6-mer frequency, TF over GST control)"
same,binding signal,SPIC,"1.2 fold enrichment (6-mer frequency, TF over GST control)"
same,binding signal,ELF4,"1.18 fold enrichment (6-mer frequency, TF over GST control)"
same,binding signal,ELK4,"1.21 fold enrichment (6-mer frequency, TF over GST control)"
same,binding signal,ETV2,"1.18 fold enrichment (6-mer frequency, TF over GST control)"
same,binding signal,ELF3,"1.03 fold enrichment (6-mer frequency, TF over GST control)"
same,binding signal,CRX,"1.04 fold enrichment (6-mer frequency, TF over GST control)"
same,binding signal,ETV1,"1.13 fold enrichment (6-mer frequency, TF over GST control)"
